The source made the active and inactive calls.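 Rule for the calls, unless noted: active = inhibition at or above 50% at 10 µM; inactive = inhibition below 50%.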
Experiments:
[1] = inhibitors of TNFa-induced NFkB p65 translocation, primary screen, imaging, HUVEC, MLSMR starter and 10KST1 sets (AID 438;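 active = inhibition above 20% together with a positive visual image hit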;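 note: compound added about 3h40 before a 20 min TNFalpha stimulation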;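 for inhibition: signal is the nuclear over cytoplasmic p65 intensity ratio per well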); conditions: HUVEC TNFa-induced p65 nuclear translocation; cell count: measured here: nuclei count (cytotoxicity indicator), at 2.08 µM; inhibition: at 2 µM, stronger effect = higher value, 0% TNFa-plus-vehicle, 100% no-TNFa wells
[2] = reduction of polyQ htt aggregates in cells – imaging, exon1htt(103Q)mCFP cells, high-content imaging, primary screen (AID 483;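 active = visual image review flags a hit and inhibition of aggregation exceeds 20%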;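 note: compound exposure lasted 3 days before fixation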;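 for nuclei count: percent of the per-plate median nuclei count of sample wells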); conditions: exon1htt(103Q)mCFP cell line, aggregate imaging, at 2 µM; inhibition of aggregation: stronger effect = higher value; nuclei count: measured here: cell count, toxicity
[3] = endothelial E-selectin expression blockers – imaging, HUVEC, immunofluorescence, MLSMR starter and 10KST1 sets, primary screen (AID 487;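 active = visually confirmed hit in the image check and inhibition above 20%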;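 for inhibition: signal is fraction of cell area covered by stained E-selectin grains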;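 for nuclei count: 100% = median nuclei count of all wells on the same plate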); conditions: HUVEC TNFalpha-induced E-selectin immunofluorescence imaging, at 2 µM; inhibition: stronger effect = higher value; nuclei count: measured here: cell number, toxicity
[4] = molecular target: Voltage-gated potassium channel subunit beta-2 (Rattus norvegicus) (UniProt P62483); test: inhibitors of rat Kvbeta2 reductase activity – biochemical, NADPH fluorescence, primary screen (AID 622;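 active = fluorescence slope higher than the sample average by over 3 SD, cut at about -0.22 in these data, passing the limit was not always enough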;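 note: slope of raw intensity against log time taken from 70 to 1610 s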); conditions: recombinant KvBeta, 4-cyanobenzaldehyde reduction, at 10 µM, stronger effect = higher value
Sequence of Voltage-gated potassium channel subunit beta-2 (Rattus norvegicus) (P62483 whole entry, looked up): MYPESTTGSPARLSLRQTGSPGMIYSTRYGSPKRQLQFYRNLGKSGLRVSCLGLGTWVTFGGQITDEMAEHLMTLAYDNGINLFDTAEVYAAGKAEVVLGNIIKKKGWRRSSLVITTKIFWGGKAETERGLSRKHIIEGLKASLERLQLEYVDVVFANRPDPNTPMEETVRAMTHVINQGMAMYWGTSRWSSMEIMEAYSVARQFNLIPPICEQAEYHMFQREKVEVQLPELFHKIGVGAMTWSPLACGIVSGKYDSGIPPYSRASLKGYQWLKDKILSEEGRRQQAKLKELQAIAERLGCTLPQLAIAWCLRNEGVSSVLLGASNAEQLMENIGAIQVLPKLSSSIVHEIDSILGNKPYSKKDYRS

[5] = molecular target: Voltage-gated potassium channel subunit beta-2 (Rattus norvegicus) (UniProt P62483); test: enhancers of rat Kvbeta2 NADPH turnover – biochemical, NADPH fluorescence, primary screen (AID 623;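 active = NADPH fluorescence slope more negative than the mean of all samples by about 3 SD, 99.7% confidence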;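 note: fluorescence intensity change per second fitted from 20 to 320 s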); conditions: Recombinant KvBeta, NADPH fluorescence decrease slope, 10 min; at 10 µM; stronger effect = lower value
[6] = molecular target: Alpha-2C adrenergic receptor (Homo sapiens) (UniProt P18825); test: compounds altering alpha2C-coupled GIRK flux – cell-based, HEK293 alpha2C/GIRK1/2, thallium flux, primary screen (AID 624;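 active = fluorescence slope after compound addition differing from the mean of all screened samples at 99.7% confidence, in either direction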;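 note: slope of fluorescence ratio to pre-addition baseline per second over 15 to 24 s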); conditions: thallium flux BTC fluorescence, at 10 µM, actives lie on both sides
Sequence of Alpha-2C adrenergic receptor (Homo sapiens) (P18825 whole entry, looked up): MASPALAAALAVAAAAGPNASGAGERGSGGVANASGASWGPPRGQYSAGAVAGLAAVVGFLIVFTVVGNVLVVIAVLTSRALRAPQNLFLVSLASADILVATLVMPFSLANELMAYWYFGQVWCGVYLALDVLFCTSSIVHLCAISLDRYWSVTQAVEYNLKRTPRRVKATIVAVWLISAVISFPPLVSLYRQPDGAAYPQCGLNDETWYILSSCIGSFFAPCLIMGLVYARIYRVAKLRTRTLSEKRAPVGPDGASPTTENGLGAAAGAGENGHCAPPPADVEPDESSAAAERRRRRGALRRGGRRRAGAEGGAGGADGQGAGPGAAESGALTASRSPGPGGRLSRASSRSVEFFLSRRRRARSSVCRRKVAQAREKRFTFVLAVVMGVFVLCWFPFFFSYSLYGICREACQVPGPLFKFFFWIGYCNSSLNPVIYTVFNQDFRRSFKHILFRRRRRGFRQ

[7] = blockers of RIG-like receptor reporter activation – cell-based, Sendai virus stimulus, luciferase, 10K MLSCN set, TLR/RLR signaling modifier project, primary screen (AID 602276); conditions: HEK293 RL24 IRF3 luciferase reporter, at 10 µM, stronger effect = higher value;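 note: firefly luciferase from ISG56 promoter only with Renilla not read in this screen; 0% = Sendai virus plus DMSO and 100% = medium plus DMSO without virus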
[8] = TLR3 IRF3 reporter activation blockers – cell-based, poly I:C stimulus, luciferase, 10K MLSCN set, primary screen (AID 602277;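 active = inhibition of the reporter signal at or above 50%; inactive = inhibition below 50%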); conditions: HEK293-TLR3 RL24 IRF3 luciferase reporter, at 10 µM, stronger effect = higher value

| SMILES | cell count [1] | inhibition [1] | inhibition of aggregation [2] | nuclei count [2] [%] | inhibition [3] | nuclei count [3] [%] | fluorescence slope [4] | NADPH fluorescence slope [5] | slope [6] | inhibition [7] | inhibition [8] |
| --- | --- | --- | --- | --- | --- | --- | --- | --- | --- | --- | --- |
| O=[n+]1c2c(n([O-])c3cc(F)c(N4CCCC4)cc31)CCC2 | 709 | -9.4% (inactive) | 3% (inactive) | 78.5 | -98.9% (inactive) | 123 | -0.574 (inactive) | -5.8e-06 (inactive) | 0.00378 (inactive) | 0.0339% (inactive) | 0.593% (inactive) |
| O=c1ccc(S(=O)(=O)N2CCC(Cc3ccccc3)CC2)c[nH]1 | 451 | 0% (inactive) | -8.8% (inactive) | 103 | -15.8% (inactive) | 111 | -0.369 (inactive) | -5e-05 (inactive) | 0.00726 (inactive) | 11.4% (inactive) | 31.9% (inactive) |
| COc1ccc(C(=O)CSc2nnc(C3CCCCC3)n2N)c(OC)c1 | 419 | -11.9% (inactive) | 24.4% (inactive) | 97.2 | 99.1% (active) | 89.1 | -0.612 (inactive) | -2e-05 (inactive) | 0.00551 (inactive) | 10.3% (inactive) | 11.5% (inactive) |
| COc1ccc(C2C(C(=O)c3sc(C)nc3C)=C(O)C(=O)N2CCN(C)C)cc1OC (centres undefined) | 539 | 13.4% (inactive) | -5.5% (inactive) | 96.8 | 10.8% (inactive) | 103 | -0.6 (inactive) | -7.9e-05 (inactive) | 0.0037 (inactive) | -1.16% (inactive) | 4.66% (inactive) |
| COc1ccc(-c2nc(C)sc2CC(=O)O)cc1 | 533 | -15.7% (inactive) | 21% (inactive) | 93.9 | -1.1% (inactive) | 101 | -0.463 (inactive) | -8.6e-06 (inactive) | 0.00658 (inactive) | 11.4% (inactive) | 28.3% (inactive) |
| O=C(OCc1cc2ccccc2[nH]c1=O)c1ccco1 | 234 | 5.6% (inactive) | 1.7% (inactive) | 87.3 | 40.8% (inactive) | 96.9 | -0.476 (inactive) | -6e-05 (inactive) | 0.0037 (inactive) | 4.98% (inactive) | 31.1% (inactive) |
| CCC1CCCCN1C(=O)CSc1nnc(-c2ccc(OC)cc2)o1 (centres undefined) | 599 | -4.4% (inactive) | 20.5% (inactive) | 96.8 | -27.4% (inactive) | 113 | -0.539 (inactive) | 3e-05 (inactive) | 0.0067 (inactive) | -5.53% (inactive) | -21.5% (inactive) |
| COc1ccc(Cc2noc(-c3ccc(C)cc3)n2)cc1 | 488 | 12.1% (inactive) | -0.3% (inactive) | 104 | -304% (inactive) | 138 | -0.366 (inactive) | 3.7e-05 (inactive) | 0.00509 (inactive) | -38% (inactive) | -135% (inactive) |
| COc1cccc(-c2csc3nnc(SCC(=O)c4ccc(NC(C)=O)cc4)n23)c1 | 452 | 0% (inactive) | 21.2% (inactive) | 106 | -116% (inactive) | 176 | -0.47 (inactive) | 0.000104 (inactive) | 0.00779 (inactive) | 8.19% (inactive) | 17.5% (inactive) |
| OC1C[N+]2(CCCCC2)C1 | 278 | 9.3% (inactive) | -10.6% (inactive) | 104 | 62.9% (active) | 111 | -0.497 (inactive) | -5.4e-05 (inactive) | 0.00461 (inactive) | 11.5% (inactive) | 10.3% (inactive) |
| Cc1nc(N2CCc3ccccc32)[nH]c(=O)c1CCC(C)C | 345 | -1.1% (inactive) | -19.6% (inactive) | 112 | -114% (inactive) | 135 | -0.439 (inactive) | -4.2e-05 (inactive) | 0.00282 (inactive) | 0.138% (inactive) | 3.18% (inactive) |
| CCOC(=O)C1=C(C)NC(=O)NC1c1ccc(OCCO)c(OC)c1 (centres undefined) | 634 | -12.8% (inactive) | -2.9% (inactive) | 102 | 30.3% (inactive) | 89.2 | -0.468 (inactive) | -4.3e-05 (inactive) | 0.00652 (inactive) | -1.76% (inactive) | 25.5% (inactive) |
| O=C(Nc1nnc(-c2ccc(Cl)cc2)o1)C1CCCCC1 | 673 | 1.8% (inactive) | 18.6% (inactive) | 96.8 | -21.5% (inactive) | 115 | -0.443 (inactive) | -6.8e-05 (inactive) | 0.00624 (inactive) | 6.6% (inactive) | 3.98% (inactive) |
| CCOc1ccc(-c2nnc(SCC(=O)N3CCN(c4ccccc4)CC3)o2)cc1 | 672 | -8.6% (inactive) | 8.1% (inactive) | 101 | -59.7% (inactive) | 109 | -0.559 (inactive) | 2.1e-05 (inactive) | 0.0058 (inactive) | 2.37% (inactive) | 14.8% (inactive) |
| Cc1cc(C)nc(SCC(=O)Nc2ncc3c(n2)CCCC3=O)n1 | 188 | -8.6% (inactive) | 10.1% (inactive) | 98.6 | -9.1% (inactive) | 85.2 | -0.622 (inactive) | -1.1e-05 (inactive) | 0.00766 (inactive) | 6.63% (inactive) | 11.4% (inactive) |
| CCc1ccc(CN(C)CCc2ccccn2)cc1 | 590 | -7.7% (inactive) | 7.2% (inactive) | 108 | -61.6% (inactive) | 94 | -0.482 (inactive) | -0.000258 (inactive) | 0.00499 (inactive) | 5.44% (inactive) | 7.65% (inactive) |
| O=C(CCn1c(=O)sc2ccccc21)Nc1nccs1 | 575 | -22.3% (inactive) | 4.1% (inactive) | 65.7 | -53% (inactive) | 98.6 | -0.618 (inactive) | 3e-05 (inactive) | 0.00595 (inactive) | -21.2% (inactive) | -66.6% (inactive) |
| CCCn1nc(CC(=O)O)c2ccccc2c1=O | 468 | -12.3% (inactive) | 18.8% (inactive) | 123 | -10.6% (inactive) | 119 | -0.426 (inactive) | -3.1e-05 (inactive) | 0.00533 (inactive) | 16.7% (inactive) | 16.8% (inactive) |
| COc1ccc(NC(=O)CCS(=O)(=O)c2ccc(OC)cc2)cc1 | 401 | -2.5% (inactive) | 20.3% (inactive) | 84.3 | -24% (inactive) | 101 | -0.539 (inactive) | -8.1e-06 (inactive) | 0.00539 (inactive) | -3.69% (inactive) | -1.71% (inactive) |
| CCOC(=O)C1=C(C)NC(C)=C(C(=O)OCC)C1C(=O)OC1CCOC1=O (centres undefined) | 653 | -4.7% (inactive) | 5.7% (inactive) | 112 | -121% (inactive) | 103 | -0.587 (inactive) | -2.6e-05 (inactive) | 0.00602 (inactive) | 9.93% (inactive) | 20% (inactive) |
| CCN(CC)CCN1C(=O)Cn2c(C)c(C)c3cccc1c32 | 426 | -6.7% (inactive) | 18.6% (inactive) | 93.7 | -102% (inactive) | 232 | -0.434 (inactive) | -1.1e-05 (inactive) | 0.00506 (inactive) | 15% (inactive) | 24.1% (inactive) |
| COCCOC(=O)c1[nH]c2c(c1C)C(=O)CC(c1ccco1)C2 (centres undefined) | 930 | 12.1% (inactive) | -345% (inactive) | 2.7 | -169% (inactive) | 95.8 | -0.568 (inactive) | -6.8e-06 (inactive) | 0.00646 (inactive) | 14.2% (inactive) | 77.7% (active) |
| O=C1c2ccccc2S(=O)(=O)N1Cc1nnc(-c2ccccc2Br)o1 | 536 | -4.9% (inactive) | -9.2% (inactive) | 106 | 51.8% (active) | 99.5 | -0.488 (inactive) | -6e-05 (inactive) | 0.00709 (inactive) | 16.6% (inactive) | 20.8% (inactive) |
| CCOC(=O)c1ccc2[nH]c3c(c2c1)CN(C)CC3 | 686 | -1.3% (inactive) | 28.7% (inactive) | 73.1 | -29.4% (inactive) | 114 | -0.543 (inactive) | -5.6e-05 (inactive) | 0.00602 (inactive) | 5.79% (inactive) | 21.3% (inactive) |
| CCc1nc2sc3ccccc3c(=O)c2c(=O)n1Cc1ccco1 | 577 | 14.3% (inactive) | -3.1% (inactive) | 87.2 | 4.8% (inactive) | 112 | -0.568 (inactive) | -3.8e-05 (inactive) | 0.00576 (inactive) | -14.6% (inactive) | -14.8% (inactive) |
| COC(=O)[C@@H](NC(=O)NCc1ccccc1Cl)C(C)C | 732 | 8.4% (inactive) | -23.1% (inactive) | 100 | 15.5% (inactive) | 109 | -0.469 (inactive) | -2.9e-05 (inactive) | 0.00402 (inactive) | 4.11% (inactive) | 32.6% (inactive) |
| C=CCOc1ccccc1/C=c1\sc2nc(=O)c(C)nn2c1=O | 704 | -11.1% (inactive) | 7.5% (inactive) | 100 | -31.3% (inactive) | 106 | -0.362 (inactive) | 1.8e-05 (inactive) | 0.0042 (inactive) | 15.6% (inactive) | 26.5% (inactive) |
| CN(C)S(=O)(=O)c1cccc(C(=O)Nc2cccnc2)c1 | 294 | 10.1% (inactive) | 0% (inactive) | 103 | -79.6% (inactive) | 128 | -0.407 (inactive) | -5.9e-05 (inactive) | 0.00527 (inactive) | 16.5% (inactive) | 10.8% (inactive) |
| CCOC(=O)c1ccc(Oc2cc(C)nc(SC)n2)cc1 | 484 | 10.1% (inactive) | 13.3% (inactive) | 117 | -192% (inactive) | 134 | -0.47 (inactive) | -9.6e-06 (inactive) | 0.00614 (inactive) | 15.8% (inactive) | 19.9% (inactive) |

Source: PubChem BioAssay
